Out of some 290,000 compounds screened, about 3,000 (1%) were called active. No stated cut-off is given here; in the data, active means inhibition mostly above about 36% (no sharp cut-off); inactive means mostly below about 34%. The sample as a whole holds a higher share of actives than the screen did.

What is called inhibition is the relative decrease from the control value, in per cent.

The nature of the assay: NOD1 signaling inhibitors, primary screen, cell-based, luminescence, uHTS (AID 1578).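 Further: HEK-293T reporter cells stimulated with the NOD1 agonist gamma-tri-DAP.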 Conditions: NOD1-driven NF-kB luciferase reporter cells, at 4 µM, stronger effect = higher value. Background: A reporter such as luciferase makes a cellular process visible.
Take `O=C(CN1CCN(C(=O)C2CCCO2)CC1)Nc1ccc(F)cc1` (stereo not given): the inhibition was -12% (inactive).

As for `COCCCN=C1NN=C(c2cc(C)n(-c3ccccc3F)c2C)CS1`, the inhibition is 10.1% (inactive).

For the molecule `CCOc1ccc(/C(O)=C2/C(=O)C(=O)N(c3ncccn3)C2c2ccc(Cl)cc2)cc1` (stereo not given), the inhibition was -1% (inactive).

Take `COC(=O)CS(=O)(=O)c1cc(Br)cc2c1N(C(C)=O)CC2`: the inhibition was -37.1% (inactive).

For the molecule `COc1cc(NC(=O)[C@H](C)NC(=O)N2CCn3c2nc2ccccc23)cc(OC)c1`, the inhibition was 5.6% (inactive).

With `CC(=O)/C(C#N)=C1\NC(=O)C(Cc2cc(Cl)ccc2Cl)S1` (stereo not given), the inhibition was 55% (active).

Take `Cc1ccc2c(c1)N(CCCC(=O)NCCCN1CCCC1=O)C(=O)CO2`: the inhibition was -14.9% (inactive).

Take `COc1ccc(-c2nsc3c(N4CCCCC4)ncnc23)cc1`: the inhibition is 46.2% (inactive).

On to `Cc1ccc(C(=O)NCC(=O)N2CCN(S(=O)(=O)c3cccs3)CC2)s1`, for which the inhibition is -28.4% (inactive).

Consider `CCOc1ccc(NC(=O)Nc2cccn(Cc3ccccc3)c2=O)cc1`, for which the inhibition was 44.3% (active).

On to `CCOc1ccc(/C=C2\SC(=S)NC2=O)cc1OC`, for which the inhibition is -40.1% (inactive).

In the case of `COc1cc(O)c(C(CCN2CCOCC2)c2ccc(N(C)C)cc2)c(OC)c1` (stereo not given), the inhibition was 4.8% (inactive).

As to `CCCCn1c(SCC(=O)Nc2nnc(C)s2)nnc1-c1ccoc1C`, the inhibition is 8.6% (inactive).

In the case of `O=S(=O)(c1ccc(Cl)cc1)N1CCC2(CC1)CO2`, the inhibition was -17.5% (inactive).

Take `Cc1ccc(-c2nc3ccccc3n3nnnc23)cc1`: the inhibition was -53.8% (inactive).

For `COc1ccc2c(c1)C(C)=CC(C)(C)N2S(=O)(=O)c1ccc(NC(C)=O)cc1`, the inhibition is 31.4% (inactive).

In the case of `O=C(Nc1ccc(F)cc1F)c1ccc2ncsc2c1`, the inhibition was -38% (inactive).

Take `CC1=CC(C)(C)N(C(=O)CN2C(=O)CCC2=O)c2ccc(C)cc21`: the inhibition is -11.3% (inactive).

As for `O=C(O)Cc1ccc(O)c(O)c1`, the inhibition is -0.7% (inactive).

`COc1ccc(CCNC(=O)C/C(C)=N/NC(=O)COc2ccc(C)cc2Br)cc1OC`: the inhibition was 39.1% (inactive).

In the case of `O=C(CSc1nccn1Cc1ccccc1)NC1CCCC1`, the inhibition was 12.2% (inactive).

In the case of `Cc1ccc2oc(C(=O)N(CCO)Cc3ccccc3)c(C)c2c1`, the inhibition is -6.1% (inactive).

Turning to `CN1C(=S)SC(/[N+]([O-])=C/c2ccc(Cl)cc2)C1(C)C` (stereo not given), the inhibition was 12% (inactive).

Regarding `Cc1cc(N=CC2=C(O)CC(C)(C)CC2=O)no1`, the inhibition is 13.1% (inactive).

`Cc1cc(Br)c(S(=O)(=O)NCc2ccncc2)cc1C`: the inhibition was 26% (inactive).

Turning to `COC(=O)[C@H](Cc1ccccc1)NC(=O)NCCc1ccc(OC)cc1`, the inhibition is -0.3% (inactive).

Turning to `O=C(NCc1nnc(SCC(=O)N2CCCc3ccccc32)o1)c1ccco1`, the inhibition is -0.1% (inactive).

As to `O=C(CN1C(=O)COc2ccccc21)NCCN1CCOCC1`, the inhibition was -38% (inactive).

Turning to `CSCC[C@H](N)C(=O)NCC1CCC(C(=O)Nc2ccc3c(c2)OCO3)CC1` (stereo not given in full), the inhibition is -1.6% (inactive).

For the molecule `Cc1cc(/C=C2\SC(=Nc3ccc(F)cc3)NC2=O)c(C)n1-c1ccc(S(N)(=O)=O)cc1`, the inhibition is -10.7% (inactive).

`O=C(OCCN1CCCCC1)c1ccc(Cl)cc1`: the inhibition was -7.2% (inactive).

For the molecule `O=C(NCc1cccnc1)C1CCCN(S(=O)(=O)c2ccccc2)C1` (stereo not given), the inhibition is -13.3% (inactive).

Take `COc1ccc(Nc2nc(C)nc3c2nnn3Cc2ccccc2)cc1OC`: the inhibition is 0% (inactive).

In the case of `OCCN1CCN(CC(O)COCCOc2ccc(Br)cc2)CC1` (stereo not given), the inhibition was 62.2% (active).

For the molecule `O=C(NC(=S)N(CCc1ccccc1)CCc1ccccc1)c1ccco1`, the inhibition was 97.6% (active).

`CN1c2ccc(C=O)c3c(C=O)ccc(c23)N(C)C1(C)C`: the inhibition is 72% (active).

`Fc1ccc(-c2ccnn2-c2ccccc2)cc1`: the inhibition was -18.4% (inactive).

For the molecule `COc1cc2c(cc1OC)CN(C(=O)COc1ccc(C#N)cc1)CC2`, the inhibition was 10% (inactive).

Regarding `Cc1ccc(NC(=O)CCc2nc3ccccc3s2)c(O)c1`, the inhibition is 43% (active).

Take `CCOc1ccc(/C=C/C(O)=C2/C(=O)NC3(C)CC2c2ccccc2O3)cc1OC` (stereo not given): the inhibition is 46.7% (inactive).

Regarding `CC(=O)Nc1cccc(Cn2cccn2)c1`, the inhibition is 11.3% (inactive).

As for `Cc1cc(C)c2nc3nc(C)cc(C)c3c(N)c2c1`, the inhibition is -26.5% (inactive).

Consider `COc1ccc(C(CCN(Cc2ccc(OC)c(OC)c2)C(C)=O)C(C)C)cc1` (stereo not given), for which the inhibition was -0.7% (inactive).

For `CCCC(c1nnnn1Cc1cccs1)N1CCN(C2CCCC2)CC1` (stereo not given), the inhibition was -49.9% (inactive).

For `Cc1ccc(-c2cn3cc(C)ccc3n2)cc1`, the inhibition was 92.4% (active).

Consider `O=C1/C(=C/c2cccs2)COc2ccccc21`, for which the inhibition is -19% (inactive).

In the case of `Cc1ccc(CNC(=O)C2CC3Cn4c(nc5cc(C)c(C)cc54)C3N2C)o1` (stereo not given), the inhibition was -2.6% (inactive).

As for `Cc1cc(-c2ccc(C)c(S(=O)(=O)N3CC(=O)Nc4ccccc43)c2)on1`, the inhibition is -2.5% (inactive).

As to `Cc1ccc(N=Cc2sc(O)c3ccccc23)cc1`, the inhibition is -36.5% (inactive).

As for `COc1cccc(C(=O)NCCCNC(=O)c2cccc(OC)c2)c1`, the inhibition is -4.9% (inactive).

For the molecule `O=C(N/N=C/c1ccc(OC(=O)c2ccccc2)cc1)c1cccnc1`, the inhibition was -4.5% (inactive).

Consider `CCc1cccc(NC(=O)c2sc3nc4n(c(=O)c3c2C)CCC4)c1`, for which the inhibition is -29.9% (inactive).

As for `O=C(O)/C(=C\c1ccccc1OC(F)F)Sc1nnc(-c2ccc(F)cc2)o1`, the inhibition was 32.5% (active).

Turning to `CC(=O)c1ccc(NC(=O)Nc2ccc3c(c2)nc(C)n3C)cc1`, the inhibition is -18.8% (inactive).

On to `COCC1CCN(Cc2cn[nH]c2-c2cc3ccccc3o2)C1` (stereo not given), for which the inhibition is -18.7% (inactive).

Turning to `CS(=O)(=O)n1nc(-c2ccccc2)nc1NCc1ccco1`, the inhibition was 57.3% (active).

With `O=C(Nc1ccc(N2CCCCC2)cc1)c1cccnc1Cl`, the inhibition is -28% (inactive).

Regarding `O=S(=O)(O)c1cccc2c(N=Nc3ccc(O)c4ncccc34)cccc12`, the inhibition is 25.1% (inactive).

In the case of `O=c1c2c(nc3cc(-c4ccccc4)[nH]n13)CCC2`, the inhibition was -31.8% (inactive).

Regarding `O=c1c2sc(-c3ccccc3)cc2nc2n1CCC2`, the inhibition was -26.3% (inactive).

For `Oc1ccc(Br)cc1-c1ccnn1-c1ccccc1`, the inhibition was 82.1% (active).

For the molecule `COc1ccc(CCNC(=O)CCn2c(SCC#N)nc3ccccc3c2=O)cc1OC`, the inhibition is 10.3% (inactive).

Take `CC12CN3CCN(CC(C3)C1(O)CN1CCOCC1)C2` (stereo not given): the inhibition is -10.8% (inactive).

Take `OCC[C@@H]1C[C@H](O)[C@@H](O)[C@]2(Cc3ccccc3CO2)O1`: the inhibition is 15% (inactive).

Consider `NC(=O)COc1ccc(/C=N\NC(=O)c2ccc(-c3ccccc3)cc2)cc1`, for which the inhibition was 2.5% (inactive).

Regarding `COc1ccc(C(CCN(Cc2ccc(OC)c(OC)c2)C(=O)CCl)c2ccccc2)cc1` (stereo not given), the inhibition is 82.9% (active).

As for `O=C(Nn1cc(C(=O)Nc2ccccc2F)c2ccccc2c1=O)c1cnccn1`, the inhibition is 47.1% (active).

Regarding `CN1C/C(=C/c2ccsc2)C(=O)/C(=C/c2ccsc2)C1`, the inhibition is -44.5% (inactive).

Take `COc1ccnc(Oc2ccc(F)cc2)c1C(=O)N/C=N/OCc1ccc(F)cc1`: the inhibition is -24% (inactive).

As for `Cc1nc2ccc(NC(=O)c3ccc(Cl)c(S(=O)(=O)N(C)c4ccccc4)c3)cc2s1`, the inhibition was 51.8% (inactive).

These data come from PubChem BioAssay AID1578 (Sanford-Burnham Center for Chemical Genomics, 2009).
